Data published in PubChem BioAssay (Tox21).
Inconclusive results are not listed. Where a call stands in place of a potency, no number is given. Unmarked numbers belong to inactive results. Active and inactive are the calls of the source. Calls come from the whole dose curve; as a rule, active = well fitted curve in the direction sought with a large enough effect in the repeat runs; inconclusive = weak or mixed curves; inactive = no such curve, though single readings can be large; an effect the other way counts as inactive or inconclusive.

Experiments:
[1] = target: Cytochrome P450 2C19 (Homo sapiens) (UniProt P33261); assay: Cytochrome P450 Family 2 Subfamily C Member 19 (CYP2C19) small molecule antagonists: luciferase reporter qHTS assay (AID 1671197); note: nearly all actives have a fitted effect of over 65% in size; for activity change, negative = inhibition: series mostly up to about 120 µM
Chain of Cytochrome P450 2C19 (Homo sapiens) (P33261 whole entry, looked up): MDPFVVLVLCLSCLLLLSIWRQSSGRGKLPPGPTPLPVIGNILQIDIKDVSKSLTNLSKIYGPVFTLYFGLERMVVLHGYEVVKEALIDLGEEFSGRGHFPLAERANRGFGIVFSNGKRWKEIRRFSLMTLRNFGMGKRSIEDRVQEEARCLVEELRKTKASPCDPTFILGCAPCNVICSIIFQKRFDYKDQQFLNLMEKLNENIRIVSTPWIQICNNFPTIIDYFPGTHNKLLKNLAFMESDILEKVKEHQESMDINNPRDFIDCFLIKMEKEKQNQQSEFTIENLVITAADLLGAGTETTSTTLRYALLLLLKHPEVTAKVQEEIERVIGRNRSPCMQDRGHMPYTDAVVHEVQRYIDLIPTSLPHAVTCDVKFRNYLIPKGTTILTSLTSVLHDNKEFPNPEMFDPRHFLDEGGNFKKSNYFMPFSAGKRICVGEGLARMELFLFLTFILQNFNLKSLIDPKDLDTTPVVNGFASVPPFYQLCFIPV
Method in brief: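 Enzyme-substrate mix with proluciferin substrate (P450-Glo CYP2C19 system) preincubated with compounds 10 min at room temperature; NADPH regeneration solution added, 37C for 1 h; detection reagent stops reaction, luminescence read after 20 min. Ketoconazole positive control.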

[2] = target: Cytochrome P450 1A2 (Homo sapiens) (UniProt P05177); assay: Cytochrome P450 Family 1 Subfamily A Member 2 (CYP1A2) small molecule antagonists: luciferase reporter qHTS assay (AID 1671199); note: nearly all actives have a fitted effect of over 50% in size; for activity change, negative = inhibition: series mostly up to about 120 µM
Chain of Cytochrome P450 1A2 (Homo sapiens) (P05177 whole entry, looked up): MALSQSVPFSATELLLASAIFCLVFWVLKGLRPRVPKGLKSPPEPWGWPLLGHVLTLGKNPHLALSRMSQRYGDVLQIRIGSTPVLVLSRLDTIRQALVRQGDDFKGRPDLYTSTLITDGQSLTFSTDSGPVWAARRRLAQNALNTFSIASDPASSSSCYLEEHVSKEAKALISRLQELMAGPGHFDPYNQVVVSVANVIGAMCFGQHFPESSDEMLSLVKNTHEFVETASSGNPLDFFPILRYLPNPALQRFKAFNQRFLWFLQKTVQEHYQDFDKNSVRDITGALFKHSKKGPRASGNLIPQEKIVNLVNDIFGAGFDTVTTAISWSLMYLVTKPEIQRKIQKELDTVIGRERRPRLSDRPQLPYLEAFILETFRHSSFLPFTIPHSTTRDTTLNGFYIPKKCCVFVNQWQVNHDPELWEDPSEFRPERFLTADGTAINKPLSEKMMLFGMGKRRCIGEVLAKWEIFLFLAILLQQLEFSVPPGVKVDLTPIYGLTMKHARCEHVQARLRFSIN
Method in brief: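 Human CYP1A2 activity measured with a P450-Glo proluciferin substrate; compounds in DMSO preincubated 10 min at room temperature with enzyme-substrate mix, then NADPH regeneration system added for 1 h. Luciferin detection reagent, 20 min, luminescence read.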

[3] = target: Cytochrome P450 3A4 (Homo sapiens) (UniProt P08684); assay: Cytochrome P450 Family 3 Subfamily A Member 4 (CYP3A4) small molecule antagonists: luciferase reporter qHTS assay (AID 1671201); note: nearly all actives have a fitted effect of over 50% in size; for activity change, negative = inhibition: series mostly up to about 120 µM
Chain of Cytochrome P450 3A4 (Homo sapiens) (P08684 whole entry, looked up): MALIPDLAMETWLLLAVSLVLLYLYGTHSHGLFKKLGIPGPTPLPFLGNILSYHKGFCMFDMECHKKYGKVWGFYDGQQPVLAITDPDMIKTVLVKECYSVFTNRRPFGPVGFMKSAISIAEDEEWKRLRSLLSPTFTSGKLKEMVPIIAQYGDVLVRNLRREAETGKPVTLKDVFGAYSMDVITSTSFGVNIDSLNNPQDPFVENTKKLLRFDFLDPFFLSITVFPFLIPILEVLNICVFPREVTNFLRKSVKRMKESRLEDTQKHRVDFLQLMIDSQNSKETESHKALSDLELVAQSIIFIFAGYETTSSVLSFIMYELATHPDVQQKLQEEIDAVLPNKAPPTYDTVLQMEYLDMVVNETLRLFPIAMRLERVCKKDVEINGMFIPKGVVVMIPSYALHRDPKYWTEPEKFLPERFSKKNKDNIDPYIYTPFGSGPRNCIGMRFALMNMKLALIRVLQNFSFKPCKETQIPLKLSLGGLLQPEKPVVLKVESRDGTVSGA
Method in brief: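 Compounds in DMSO were pin-transferred onto CYP3A4 enzyme-substrate mix and held 10 min at room temperature. NADPH regenerating solution started the reaction for 1 h; luciferin detection reagent stopped it, and luminescence was read after 20 min.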

[4] = target: Voltage-gated inwardly rectifying potassium channel KCNH2 (Homo sapiens) (UniProt Q12809); assay: Human Ether-a-go-go-Related Gene (hERG) channel small molecule antagonists: fluorescence cell-based qHTS assay (AID 1671200); note: nearly all actives have a fitted effect of over 50% in size;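 for activity change, negative = inhibition: hERG-expressing U2OS cells given a thallium stimulus after FluxOR II dye loading; series mostly up to about 77 µM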
Chain of Voltage-gated inwardly rectifying potassium channel KCNH2 (Homo sapiens) (Q12809 whole entry, looked up): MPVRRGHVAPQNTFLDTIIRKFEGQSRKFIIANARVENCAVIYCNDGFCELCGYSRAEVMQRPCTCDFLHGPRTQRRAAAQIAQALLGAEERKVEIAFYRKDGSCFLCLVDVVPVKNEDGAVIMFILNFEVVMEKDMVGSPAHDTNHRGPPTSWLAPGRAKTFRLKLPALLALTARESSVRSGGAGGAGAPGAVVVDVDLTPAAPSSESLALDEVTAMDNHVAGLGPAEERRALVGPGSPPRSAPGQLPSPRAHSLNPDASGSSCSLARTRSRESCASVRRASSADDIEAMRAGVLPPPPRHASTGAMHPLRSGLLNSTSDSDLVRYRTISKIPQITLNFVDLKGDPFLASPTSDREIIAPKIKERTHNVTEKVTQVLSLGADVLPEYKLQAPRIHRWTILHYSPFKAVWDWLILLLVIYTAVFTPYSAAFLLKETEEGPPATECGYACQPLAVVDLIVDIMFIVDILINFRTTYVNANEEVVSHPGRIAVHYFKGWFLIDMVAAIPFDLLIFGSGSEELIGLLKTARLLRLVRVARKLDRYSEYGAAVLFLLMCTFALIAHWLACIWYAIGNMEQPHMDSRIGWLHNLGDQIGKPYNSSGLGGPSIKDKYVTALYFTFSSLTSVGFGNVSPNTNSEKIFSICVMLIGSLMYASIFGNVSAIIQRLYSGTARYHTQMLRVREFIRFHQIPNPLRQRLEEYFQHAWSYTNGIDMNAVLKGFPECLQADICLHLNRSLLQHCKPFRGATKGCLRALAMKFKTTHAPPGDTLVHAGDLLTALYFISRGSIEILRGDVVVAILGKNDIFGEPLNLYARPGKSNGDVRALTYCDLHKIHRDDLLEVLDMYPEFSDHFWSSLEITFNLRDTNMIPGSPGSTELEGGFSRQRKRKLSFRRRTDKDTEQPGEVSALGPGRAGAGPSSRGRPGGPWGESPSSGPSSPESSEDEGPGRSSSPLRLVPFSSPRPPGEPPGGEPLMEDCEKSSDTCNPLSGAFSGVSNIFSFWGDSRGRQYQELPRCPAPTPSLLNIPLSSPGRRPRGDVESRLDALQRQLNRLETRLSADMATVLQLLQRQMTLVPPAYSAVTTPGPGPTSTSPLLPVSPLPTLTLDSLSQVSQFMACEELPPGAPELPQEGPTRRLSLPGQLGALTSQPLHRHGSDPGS
Method in brief: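 Channel function was assessed by thallium flux. Cells seeded the previous day and kept at 37 C took up FluxOR II dye over 1 h in the dark at room temperature, then sat another 10 min before stimulation.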

[5] = target: Cytochrome P450 2C9 (Homo sapiens) (UniProt P11712); assay: Cytochrome P450 Family 2 Subfamily C Member 9 (CYP2C9) small molecule antagonists: luciferase reporter qHTS assay (AID 1671198); note: nearly all actives have a fitted effect of over 50% in size; for activity change, negative = inhibition: series mostly up to about 120 µM
Chain of Cytochrome P450 2C9 (Homo sapiens) (P11712 whole entry, looked up): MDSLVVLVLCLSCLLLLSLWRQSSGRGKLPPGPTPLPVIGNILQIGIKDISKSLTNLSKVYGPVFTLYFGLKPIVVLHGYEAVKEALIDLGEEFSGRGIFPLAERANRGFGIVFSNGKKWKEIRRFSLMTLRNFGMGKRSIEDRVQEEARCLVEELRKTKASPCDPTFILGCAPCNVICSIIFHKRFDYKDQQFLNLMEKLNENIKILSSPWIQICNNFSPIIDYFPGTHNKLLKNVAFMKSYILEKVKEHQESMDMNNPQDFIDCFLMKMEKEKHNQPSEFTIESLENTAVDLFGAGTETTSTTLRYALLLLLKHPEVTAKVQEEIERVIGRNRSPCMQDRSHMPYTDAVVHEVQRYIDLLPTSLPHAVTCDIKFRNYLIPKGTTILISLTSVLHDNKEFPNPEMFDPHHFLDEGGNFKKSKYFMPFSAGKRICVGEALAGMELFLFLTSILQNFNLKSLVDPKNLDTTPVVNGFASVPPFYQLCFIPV
Method in brief: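 P450-Glo proluciferin substrate with CYP2C9 enzyme; 10 min RT preincubation, then NADPH regeneration 1 h at 37C; luciferin detection reagent 20 min RT, luminescence in relative luminescence units.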
Potency is the fitted concentration of half-maximal effect.

C/C=C/C=C/CO
Potency [1]: inactive
Potency [2]: inactive
Potency [3]: 63.3 µM (active)

O=C1OC(=O)C2C3C=CC(C3)C12 (configuration not stated)
Potency [1]: inactive
Potency [2]: inactive
Potency [3]: inactive

CCCCCCCCCCCC(=O)OC[C@@H](O)[C@H]1OC[C@H](OCCO)[C@H]1OCCO
Potency [1]: inactive
Potency [2]: inactive
Potency [4]: inactive
Potency [3]: 17.4 µM (active)

CCCCc1ncc(/C=C(\Cc2cccs2)C(=O)O)n1Cc1ccc(C(=O)O)cc1
Potency [1]: inactive
Potency [4]: inactive

CCCCCCc1ccc(-c2ccc(C#N)cc2)cc1
Potency [1]: 44 µM (active)
Potency [2]: 31.2 µM (active)
Potency [3]: inactive

COc1ccc(C)cc1[N+](=O)[O-]
Potency [5]: inactive
Potency [2]: 10.2 µM (active)
Potency [4]: inactive
Potency [3]: 36.1 µM (active)

C#C[C@]1(O)CC[C@H]2[C@@H]3CCc4cc(OC5CCCC5)ccc4[C@H]3CC[C@@]21C
Potency [5]: 19.5 µM (active)
Potency [4]: inactive

C/C(=C(\CCOP(=O)(O)O)SC(=O)c1ccccc1)N(C=O)Cc1cnc(C)nc1N
activity change, negative = inhibition [4]: 1.89% [at 6.97 µM]

COc1ccc(-c2nc3ccc(C4=NNC(=O)CC4C)cc3[nH]2)cc1 (configuration not stated)
Potency [2]: 3.63 µM (active)
Potency [4]: inactive
Potency [3]: inactive

CCC(C)O (configuration not stated)
Potency [4]: inactive

CC(=O)c1ccc2c(c1)N(CCCN(C)C)c1ccccc1S2
Potency [5]: inactive
Potency [2]: 11 µM (active)
Potency [3]: inactive

C=CC(=O)OCCOCCOC(=O)C=C
Potency [5]: inactive
Potency [4]: inactive
Potency [3]: inactive

CCN(CC)CCNc1ccc(CNC=O)c2sc3ccc(OC)cc3c(=O)c12
Potency [5]: 31.7 µM (active)
Potency [2]: 22.4 µM (active)
Potency [4]: inactive
Potency [3]: 20 µM (active)

CN(C)CCN(Cc1ccccc1)c1ccccn1
Potency [5]: inactive
Potency [3]: inactive

CCCn1cnc2c1c(=O)n(CCCCC(C)=O)c(=O)n2C
Potency [5]: inactive
Potency [4]: inactive
Potency [3]: inactive

Cc1cc(N)c2cc(NC(=O)Nc3ccc4nc(C)cc(N)c4c3)ccc2n1
Potency [4]: inactive

CNCCCCOc1ccccc1Cc1ccccc1
Potency [5]: inactive
Potency [4]: 3.38 µM (active)

CCCCCCCCCCCCCCCCCCOS(=O)(=O)O
Potency [4]: inactive
Potency [3]: inactive

C=CC(=O)OCCOc1ccccc1
Potency [4]: inactive

CCOc1ccc(O)cc1
Potency [4]: inactive
Potency [3]: inactive

O=[N+]([O-])c1ccc2[nH]ncc2c1
Potency [5]: inactive
Potency [2]: 31.7 µM (active)
Potency [4]: inactive
Potency [3]: inactive

NCC(=O)O
activity change, negative = inhibition [4]: 0.344% [at 15.8 µM]

COCCCN1CCC(NC(=O)c2cc(Cl)c(N)c3c2OCC3)CC1
Potency [5]: 3.09 µM (active)
Potency [2]: inactive
Potency [4]: inactive
Potency [3]: inactive

CCCCCCCCCCO[C@@H]1O[C@H](CO)[C@@H](O)[C@H](O)[C@H]1O
Potency [5]: inactive
Potency [2]: inactive
Potency [3]: inactive

CN(C)CCN(Cc1ccc(Cl)cc1)c1ccccn1
Potency [4]: 2.39 µM (active)
Potency [3]: inactive

CC(C)Nc1ccc(NC(C)C)c2c1C(=O)c1ccccc1C2=O
Potency [2]: 2.34 µM (active)
Potency [4]: inactive
Potency [3]: 3.3 µM (active)

CN(C)CCCN1c2ccccc2Sc2ccccc21
Potency [4]: 9.52 µM (active)

CC(C)O.CC(C)O.CCOC(=O)/C=C(\C)O.CCOC(=O)/C=C(\C)O.[Ti]
Potency [4]: inactive

O=C(O)C1(C(=O)Nc2ccc(Cl)cc2Cl)CC1
Potency [5]: 15.9 µM (active)
Potency [2]: 39.9 µM (active)
Potency [4]: inactive
Potency [3]: inactive

COc1cc(C(=O)OCCCN2CCCN(CCCOC(=O)c3cc(OC)c(OC)c(OC)c3)CC2)cc(OC)c1OC
Potency [2]: inactive
Potency [4]: 6.01 µM (active)

Nc1cc(C(=O)O)c(O)c(S(=O)(=O)O)c1
Potency [5]: inactive
Potency [4]: inactive
Potency [3]: inactive

C[N+](C)(C)CCOC(=O)CCC(=O)OCC[N+](C)(C)C
Potency [5]: inactive
Potency [2]: inactive
Potency [4]: inactive
Potency [3]: inactive

CCCCO
Potency [4]: inactive

CCCCCCCC/C=C\CCCCCCCC(=O)OCC
Potency [5]: 71 µM (active)
Potency [4]: inactive

O=S(c1cc(Cl)cc(Cl)c1O)c1cc(Cl)cc(Cl)c1O
Potency [5]: 17.4 µM (active)
Potency [4]: inactive
Potency [3]: inactive

Nc1ccc([N+](=O)[O-])c(C(F)(F)F)c1
Potency [2]: 11 µM (active)
Potency [4]: inactive
Potency [3]: inactive

CN(C)C(=O)NC1(c2ccccc2)CCN(CC[C@@]2(c3ccc(F)c(F)c3)CN(C(=O)c3ccccc3)CCO2)CC1
Potency [2]: inactive

C=C(C)C(=O)OCC
Potency [5]: inactive
Potency [2]: inactive
Potency [4]: inactive
Potency [3]: inactive

CC(C)(O)c1ccc(CNC(=O)c2cccnc2Oc2ccc(F)cc2)cc1
Potency [5]: 22.4 µM (active)
Potency [4]: inactive
Potency [3]: 31.7 µM (active)

C[C@H]1C[C@H]2[C@@H]3CCC4=CC(=O)C=C[C@]4(C)[C@@]3(Cl)[C@@H](O)C[C@]2(C)[C@@]1(O)C(=O)CO
Potency [5]: 17.4 µM (active)
Potency [2]: inactive
Potency [3]: inactive

CCN(CC)CCOC(=O)C(Cc1cccc2ccccc12)CC1CCCO1 (configuration not stated)
Potency [5]: inactive
Potency [4]: 9.52 µM (active)

C[C@H](CCC(=O)O)[C@H]1CC[C@H]2[C@@H]3CC[C@@H]4C[C@H](O)CC[C@]4(C)[C@H]3C[C@H](O)[C@]12C
Potency [4]: inactive

CCc1c(C(=O)NN2CCCCC2)nn(-c2ccc(Cl)cc2Cl)c1-c1ccc(Br)cc1
Potency [5]: 8.94 µM (active)
Potency [2]: inactive
Potency [3]: inactive

O=C(O)c1nc(Cl)c(Cl)c(Cl)c1Cl
Potency [5]: 39.9 µM (active)
Potency [4]: inactive
Potency [3]: inactive

CC(=O)[O][Al]
Potency [4]: inactive

CO[C@@H]1[C@H](OC(=O)/C=C/C=C/C=C/C=C/C(=O)O)CC[C@]2(CO2)[C@H]1[C@@]1(C)O[C@@H]1CC=C(C)C
Potency [4]: inactive
